In PubChem BioAssay (NCI):
This is part of a sample that, as a whole, favours compounds with a hit. Of some 83,000 tested, about 20% had one in any assay.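 Step 1: grow cells in 96-well plates. Step 2: add test compound at a single concentration. Step 3: incubate 48 h. Step 4: record percent growth.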 Calls of active or inactive are those of the source.

Each molecule was assayed on U251 CNS (assay: NCI-60 one-dose screen, 48 h (100 = growth as untreated, 0 = no growth, -100 = all killed)). Conditions: 10 µM unless noted.
Protocol: Growth inhibition of the U251 human tumor cell line is measured as a screen for anti-cancer activity. Cells are grown in 96 well plates and exposed to the test compound for 48 hours. Compounds are tested at a single concentration, which is 10^-5 M for most compounds. The reported endpoint is percent growth (GI% or GIPRCNT), where numbers from 0 - 100% represent growth inhibition, and numbers from -100% - 0 represent cell death. For example, a value of 40 represents 60% growth inhibition. A value of 0 means no net growth occurred over the course of the experiment. A value of -40 indicates 40% of cells at the beginning of the experiment died by the end of the experiment. A value of -100 means all cells are dead at the end of the experiment.
NCI-60 Human Tumor Cell Lines Screen was performed using the standard one-dose NCI protocol, which is described in more detail at https://dtp.cancer.gov/discovery_development/nci-60/default.htm.
Compounds with GIPRCNT values below 10 were considered active. Activity score was based on GIPRCNT using the following formula: […]
Score is 0 for GIPRCNT values of 100 or above, 50 for GIPRCNT values of 0, and 100 for GIPRCNT values of -100.
`Nc1c(C(=O)Nc2cccc3c2OCCO3)sc2nc3c(cc12)C(=O)CCC3` was tested, and the growth was 33% (inactive).
With `CCOC(=O)C12CCCC1=CC(=O)CC2` (stereo not given) the growth was 105% (inactive).
With `COc1ccccc1/C=C(/C(=O)c1ccccc1)c1ccccc1` the growth was 96.4% (inactive).
With `O=c1c(/C=C/c2ccco2)nnc(SCCN2CCOCC2)n1/N=C/c1ccc([N+](=O)[O-])cc1` the growth was 104% (inactive).
In the case of `O=C(CNC1C2CC3CC(C2)CC1C3)Sc1nnc2sc3ccccc3n12` (stereo not given), the growth is reported as 104% (inactive).
`Nc1cc(O)cc2cccnc12` was tested, and the growth was 86.7% (inactive).
`COc1ccc(-c2cc(-c3ccc(N(C)C)cc3)nc(NC(=O)c3ccncc3)n2)cc1` was tested, and the growth was 98% (inactive).
In the case of `CCCC(=O)Oc1ccc(/C(=C(/CC)Cc2ccccc2)c2ccc(OCCN3CCCC3)cc2)cc1`, the growth is reported as 49% (inactive).
In the case of `COc1cc(-c2c3sc(=O)[nH]c3nc3c2c(=O)[nH]n3C(C)C)cc2c1OCO2`, the growth is reported as 103% (inactive).
`COc1cc(C2CC(=O)Nc3c2c(C)nn3-c2nc3ccccc3[nH]2)cc(OC)c1OC` (stereo not given) was tested, and the growth was 102% (inactive).
In the case of `Nc1nc(SCc2ccccc2)c2ncn(C3CCCC3)c2n1`, the growth is reported as -25.9% (active).
In the case of `C=C(C[n+]1ccccc1)[C@@H]1CC[C@]2(C(=O)OC)CC[C@]3(C)[C@H](CC[C@@H]4[C@@]5(C)CC[C@H](O)C(C)(C)[C@@H]5CC[C@]43C)[C@@H]12`, the growth is reported as 99% (inactive).
For `Cc1cc(N/N=C/c2nc(-c3ccc(Cl)cc3)oc2C)c2cc(Br)ccc2n1`, the growth was -33.3% (active).
In the case of `O=C(COCc1c(-c2ccccc2)no[n+]1[O-])Nc1ccc(C(=O)/C=C/c2ccc3c(c2)OCO3)cc1`, the growth is reported as 107% (inactive).
In the case of `Cn1cc(-c2ccc(-c3cn(C)c4ncccc34)[nH]2)c2cccnc21`, the growth is reported as -44.1% (active).
`C=C1C(=O)O[C@H]2[C@H]1CC/C(Cn1cc(Cc3c[nH]c4ccccc34)nn1)=C\CC[C@@]1(C)O[C@@H]21` was tested, and the growth was 37.6% (inactive).
With `CCN(CC)CCCCNc1ccc(NCCCCN(CC)CC)c2c1C(=O)c1ccccc1C2=O` the growth was 85.5% (inactive).
In the case of `O=C1O[C@H]([C@H](O)CO)C(O)=C1O`, the growth is reported as 101% (inactive).
`OC(c1cccc(C(F)(F)F)c1)c1cnccc1NC1CCCCCC1` (stereo not given) was tested, and the growth was -2.39% (active).
In the case of `CC/C=C\C[C@H](O)C/C=C1/C(=O)C=C[C@@H]1C/C=C\CCCC(N)=O`, the growth is reported as 0.507% (active).
In the case of `CCN(CC)CC(O)CNc1c2ccc([N+](=O)[O-])cc2nc2cc(OC)c(OC)cc12` (stereo not given), the growth is reported as -16.2% (active).
In the case of `CC/C(Cc1ccccc1)=C(\c1ccc(OCCN2CCCC2)cc1)c1ccc(OC(C)=O)cc1`, the growth is reported as 57.2% (inactive).
In the case of `O=c1ccc2cc3ccccc3cc2[nH]1`, the growth is reported as 95.5% (inactive).
For `COc1cc(C(=O)/C=C/c2c(C)n([O-])c3ccc(C)cc3[n+]2=O)cc(OC)c1OC`, the growth was 55.4% (inactive).
With `C=CC[N+]1(CCO)CCN=C1CCCCCCCCCCCCC` (stereo not given) the growth was -87.8% (active).
In the case of `O=[N+]([O-])c1cccc(-c2nc3sccn3c2-c2ccnc(NCCNS(=O)(=O)c3ccc(C(F)(F)F)cc3)n2)c1`, the growth is reported as 51.4% (inactive).
`Brc1cccc(-c2cc(-c3ccc4c(c3)OCCO4)[nH]n2)c1` was tested, and the growth was 22% [25 µM] (inactive).
For `Cc1ccc2c(c1)C(=O)c1c-2c(OCCCN(C)C)nc2ccccc12`, the growth was 4.38% (active).
`CC1(C)CC(=O)C(c2c(-c3ccccc3)[nH]c3[nH]c(=S)[nH]c(=O)c23)=C(O)C1` was tested, and the growth was 105% (inactive).
`C=C(CN1CCN(c2cccc(C(F)(F)F)n2)CC1)c1ccc(C(=O)Nc2ccccc2N)cc1` was tested, and the growth was 23.1% (inactive).
`CCN(CC)CCCNc1cccc2c(SCc3ccccc3)ccnc12` was tested, and the growth was 48.6% (inactive).
`Cc1ccc2c(c1)n([O-])c1cc(Cl)ccc1[n+]2=O` was tested, and the growth was 110% (inactive).
`O=C(/C=C/c1cc2ccccc2[nH]c1=O)/C=C/c1cc2ccccc2[nH]c1=O` was tested, and the growth was -9.57% (active).
In the case of `COc1ccc(CNc2nccnn2)cc1`, the growth is reported as 94.9% (inactive).
In the case of `CC/C=C\C[C@H](F)C/C=C1/C(=O)C=C[C@@H]1C/C=C\CCCC(=O)OC`, the growth is reported as 1.8% (active).
In the case of `COc1ccc(-n2cc(-c3ccccc3)c3c(SCC(=O)N/N=C/c4ccc([N+](=O)[O-])cc4)ncnc32)cc1`, the growth is reported as 104% (inactive).
For `COc1ccc(S(=O)(=O)NCCCNc2nccc(-c3c(-c4cccc(N)c4)nc4sccn34)n2)cc1`, the growth was 106% (inactive).
For `O=C1/C(=C/c2ccc(F)cc2)CN(C(=O)CCN2CCC(=NO)CC2)C/C1=C\c1ccc(F)cc1`, the growth was -65.1% (active).
With `CCCCCCCCCCCCCCCCCCNC(=O)[C@H]1CSC(c2ccc(OC)c(F)c2)N1` (stereo not given in full) the growth was -53.1% (active).
`COc1c(C2CC(=O)Nc3c2cnn3Cc2ccco2)cc2c(c1OC)OCO2` (stereo not given) was tested, and the growth was 20.4% (inactive).
